HTT prom inh: Primary qHTS for Identification of Small Molecule Inhibitors of Huntingtin Promoter Activity. HEK293 HTT promoter firefly luciferase reporter, 24 h. AID 1508623, 2021. Potency, µM (doses to about 57.5 µM), for the others: top-dose activity change, negative = inhibition, actives largely listed as inhibitors. 48,000 tested, 0.93% active; note: potency is the fitted concentration of half-maximal effect; nearly all actives have a fitted effect of over 50% in size
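Firefly luciferase readout (Dual-Glo, 10 min RT) after 24 h, 37 °C compound exposure (final up to 57.5 uM) of HEK293 reporter cells cultured 24 h beforehand; PTC124 at 50 uM final as control inhibitor; activity scaled vehicle 0%, zero RLU -100%.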
HTT-AS promoter: Primary qHTS for Identification of Small Molecule Activators of Huntingtin-Antisense Promoter Activity. HEK293 HTT-AS promoter firefly luciferase reporter, 24 h; response scale: percent change from vehicle, -100% = no light. Potency, µM (titrated, usually from 57.5 µM), without a hit: at the top dose activity change, positive = activation, usual class: activators. 48,000 tested, 0.24% active. AID 1508624, 2021; note: potency is the fitted concentration of half-maximal effect; nearly all actives have a fitted effect of over 55% in size
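Quantitative HTS used concentration series of up to 57.5 uM final on HEK293 luciferase reporter cells, 24 h at 37 degrees C. Readout was Dual-Glo firefly luminescence.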
mTORC1 inh: Acumen qHTS Assay for Inhibitors of the mTORC1 Signaling Pathway in MEF (Tsc2-/-, p53-/-) Cells: Sytravon. Tsc2-/- p53-/- MEF, phospho-rpS6 immunofluorescence/PI, 24 h. Potency, µM (series often up to 38.3 µM), for inactives: at the top dose activity change, negative = inhibition, most hits filed as inhibitors. 44,000 tested, 0.78% active;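 note: potency is the fitted concentration of half-maximal effect; plate controls were DMSO for no effect and rapamycin for full effect; nearly all actives have a fitted effect of over 50% in size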
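Readout is phospho-S6 Alexa 488 signal normalized to PI per well, reported as % active cells with thresholds set from rapamycin (7.5 nM) and DMSO controls. Cells: Tsc2-/-, p53-/- MEFs, 24 hrs compound at 37 C; PI cell number serves as viability.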
FH mod: Identification of activators of human fumarate hydratase by quantitative high-throughput screening. Fumarate hydratase, mitochondrial (Homo sapiens), P07954. FH coupled MDH/diaphorase resazurin fluorescence, 15 min. Potency, µM (top dose mostly 79.9 µM), for inactives: top-dose activity change, negative = inhibition, hits mostly inhibitors. 54,000 tested, 0.22% active. AID 1347055, 2019; note: potency is the fitted concentration of half-maximal effect; % is set by controls: 0 for no effect and ±100 for the full control effect; the screen sought activators but most active calls are inhibition curves; nearly all actives have a fitted effect of over 45% in size
Target sequence (P07954 whole entry, looked up): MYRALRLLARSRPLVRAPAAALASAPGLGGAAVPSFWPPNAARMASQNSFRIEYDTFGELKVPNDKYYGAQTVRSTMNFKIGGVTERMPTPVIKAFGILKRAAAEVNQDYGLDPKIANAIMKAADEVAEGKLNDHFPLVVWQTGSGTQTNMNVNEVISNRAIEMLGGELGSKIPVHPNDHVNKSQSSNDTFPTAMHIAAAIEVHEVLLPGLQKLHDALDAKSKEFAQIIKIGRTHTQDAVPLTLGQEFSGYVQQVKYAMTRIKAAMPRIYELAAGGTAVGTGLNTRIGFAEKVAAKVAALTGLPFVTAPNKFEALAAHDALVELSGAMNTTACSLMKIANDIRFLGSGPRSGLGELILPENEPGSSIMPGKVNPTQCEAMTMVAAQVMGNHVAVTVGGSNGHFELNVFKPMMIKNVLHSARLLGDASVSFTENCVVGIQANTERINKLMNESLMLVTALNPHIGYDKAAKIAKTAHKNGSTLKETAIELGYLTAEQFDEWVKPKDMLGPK
PMP22 txn prim: Cell-based coincidence reporter assay to measure PMP22 gene transcription in S16 Pmp22-F2sN cells - Primary screen | Potency, µM (top dose mostly 57.5 µM), without a hit: at the top dose activity change, negative = inhibition, most hits filed as inhibitors | 43,000 tested, 2% active | S16 Pmp22-F2sN Schwann cells, FLuc/NLuc coincidence luminescence, 24 h; active = clear falling dose curves in both reporters; inconclusive = both reporters move, but less clearly or upward; inactive = either reporter flat; the % is the NLuc reporter signal; note: potency is the fitted concentration of half-maximal effect; % is set by controls: 0 for no effect and ±100 for the full control effect
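Schwann cells carrying the coincidence reporter were exposed to library compounds for 24 h at 37C, then lysed and read for FLuc and, after quenching, NLuc luminescence on a CCD imager.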
S16 viability: Cell viability qHTS assay in S16 Pmp22-F2sN cells | Potency, µM (highest dose often 57.5 µM), for inactives: top-dose activity change, negative = cytotoxicity, actives largely listed as cytotoxic | 43,000 tested, 0.48% active | AID 1508642, 2021 | S16 Pmp22-F2sN Schwann cells viability, CellTiter-Glo, 24 h; note: potency is the fitted concentration of half-maximal effect; % is set by controls: 0 for no effect and ±100 for the full control effect; nearly all actives have a fitted effect of over 65% in size
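Viability was measured by CellTiter-Glo luminescence (15 min, room temperature). This followed 24 h at 37 °C of compound exposure (23 nL pin transfer) in S16 Pmp22-F2sN Schwann cells, 500-1,000 per well.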
NLuc sat counter: Biochemical NLuc saturation counterscreen for small molecule modulators of PMP22 gene expression - Nano-Glo assay | shares compounds with PMP22 txn prim | Secreted NLuc enzyme (filtered S16 cell medium), Nano-Glo luminescence | Potency, µM (titrated, usually from 57.5 µM), without a hit: top-dose activity change, negative = inhibition, usual class: inhibitors | 690 tested, 4% active; note: potency is the fitted concentration of half-maximal effect; % is set by controls: 0 for no effect and ±100 for the full control effect
NLuc Km counter: Biochemical coelenterazine-based NLuc counterscreen for small molecule modulators of PMP22 gene expression - Km assay | 690 tested, 5% active | shares compounds with PMP22 txn prim | Potency, µM (top dose mostly 57.5 µM), without a hit: top-dose activity change, negative = inhibition, actives largely listed as inhibitors | AID 1508639, 2021 | secreted NLuc enzyme, coelenterazine luminescence, Km conditions; note: potency is the fitted concentration of half-maximal effect; % is set by controls: 0 for no effect and ±100 for the full control effect
FLuc ctr PMP22: Biochemical FLuc counterscreen for small molecule modulators of PMP22 gene expression; shares compounds with PMP22 txn prim; purified P. pyralis FLuc, luminescence, 10 min; Potency, µM (series often up to 57.5 µM), inactives show at the top dose activity, negative = inhibition, actives largely listed as inhibitors; 690 tested, under 10 active; AID 1508640, 2021; note: % of control where 0% means no effect
S16 F2sN tox cnf: Cell viability qHTS assay in S16 Pmp22-F2sN cells - Confirmatory screen | Potency, µM (top dose mostly 57.5 µM), inactives show at the top dose activity change, negative = viability loss, most hits filed as cytotoxic | shares compounds with PMP22 txn prim | S16 Schwann cells viability, CellTiter-Glo ATP luminescence, 24 h | 690 tested, 7% active | AID 1508641, 2021; note: potency is the fitted concentration of half-maximal effect; % is set by controls: 0 for no effect and ±100 for the full control effect
PMP22 txn cnf: Cell-based coincidence reporter assay to measure PMP22 gene transcription in S16 Pmp22-F2sN cells - Confirmatory screen; 690 tested, 22% active; S16 Schwann cells Pmp22-F2sN, dual luciferase, 24 h; shares compounds with PMP22 txn prim; Potency, µM (doses to about 57.5 µM), for inactives: top-dose activity change, negative = inhibition, hits mostly inhibitors; active = clear falling dose curves in both reporters; inconclusive = both reporters move, but less clearly or upward; inactive = either reporter flat; the % is the FLuc reporter signal; note: potency is the fitted concentration of half-maximal effect
PMP22 prot conf: Cell-based HiBiT reporter assay to measure PMP22 protein expression in S16 Pmp22-HiBiT cells - Confirmatory screen | AID 1508647, 2021 | S16 Schwann cells Pmp22-HiBiT, luminescence, 48 h | shares compounds with PMP22 txn prim | 95 tested, under 10 active | Potency, µM (doses to about 27.9 µM), inactives show at the top dose activity change, negative = inhibition, most hits filed as inhibitors
Target sequence (P25094 whole entry, looked up): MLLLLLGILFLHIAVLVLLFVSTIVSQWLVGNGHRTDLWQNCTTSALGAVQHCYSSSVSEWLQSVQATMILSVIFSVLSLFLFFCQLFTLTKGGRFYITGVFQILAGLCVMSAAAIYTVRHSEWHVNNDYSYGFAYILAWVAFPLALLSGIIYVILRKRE
* marks the source's active call; other numbers are inactive results; ? = inconclusive; / = no result shown; [ ] = dose if it differs, or a comment. Only some compounds are listed: those with a hit (about 3.3% of all), similar ones and a draw of the others. Unless noted, calls come from the whole dose curve; as a rule, active = well fitted curve in the direction sought with a large enough effect; inconclusive = small, poorly fitted or top-dose-only effect, or another doubt; inactive = no such curve, though single readings can be large; an effect the other way counts as inactive or inconclusive.

SMILES	HTT prom inh	HTT-AS promoter	mTORC1 inh	FH mod	PMP22 txn prim	S16 viability	NLuc sat counter	NLuc Km counter	FLuc ctr PMP22	S16 F2sN tox cnf	PMP22 txn cnf	others
C=C1CCC2C(C)(C(=O)O)CCCC2(C)C1CC/C(=C\CO)CO (centres undefined)	/	/	/	1%[53.3 µM]	/	/	/	/	/	/	/
CCCCN(CCCNC(=O)c1cc(Nc2ccc(OC)cc2OC)nc2ccccc12)Cc1ccccc1	-21%	-34%	-21%	?	?	-22%	/	/	/	/	/
COc1cccc(CNC(=O)Nc2ccc3c(c2)N(C)C(=O)c2ccccc2S3)c1	?	-50%	-10%	-21%	18µM*	?	?	?	-16%	-2%	?
O=C(NCCc1ccc(Cl)cc1)c1ccc(Cn2c(=O)[nH]c3ccccc3c2=O)cc1	-9%	-12%	-19%	18%	3.2µM*	-23%	-3%	-2%	-9%	-30%	?
Cc1ccc(NC(=O)Nc2cc(C(F)(F)F)ccc2F)cc1Nc1ccc2c(c1)NC(=O)/C2=C\c1ccc[nH]1	/	/	/	-7%	/	/	/	/	/	/	/
COC(=O)CS(=O)(=O)c1nc2ccccc2nc1N1CCCCC1	4%	-5%	?	-4%	11µM*	?	?	?	-10%	29%	9.9µM*	PMP22 prot conf=?
Cc1cn(C2C[C@H](O)[C@@H](CO)O2)c(=O)[nH]c1=O (some centres undefined)	/	/	/	16%	/	/	/	/	/	/	/
Cc1nc2ccc(CN(C)c3ccc(C(=O)NC(CCC(=O)O)C(=O)O)s3)cc2c(=O)[nH]1 (centres undefined)	/	/	/	0%	/	/	/	/	/	/	/
CCCS(=O)(=O)c1ncc(Cl)c(C(=O)Nc2c(C(=O)Nc3ccccc3)oc3ccccc23)n1	13%	-12%	2.1µM*	9%	7.1µM*	?	-13%	1.4µM*	6%	17µM*	8.2µM*
O=C(Cc1ccc(Cl)cc1)Nc1ccc2oc(-c3ccc(F)cc3)nc2c1	0%	-20%	-22%	1%	-23%	17%	/	/	/	/	/
CCC1=Nc2cc(C(=O)NCc3ccccc3Cl)ccc2Sc2ccc(C)cc21	?	-33%	?	-20%	10µM*	-14%	-4%	1%	-6%	16%	-24%
CCCCCOc1ccccc1CN1C(=O)C(=O)c2cc(C)ccc21	?	-38%	?	-19%	14µM*	0%	?	?	-1%	-6%	?
C=C1[C@@H]2[C@H]3OC(=O)C(=C)[C@@H]3CC[C@@](C)(O)[C@@H]2C[C@@H]1O[C@@H]1O[C@H](CO)[C@@H](O)[C@H](O)[C@H]1O	/	/	/	0%[53.3 µM]	/	/	/	/	/	/	/
C[C@@H]1CCCN1CCc1cc2cc(-c3ccc(C#N)cc3)ccc2o1	/	/	/	-3%	/	/	/	/	/	/	/
COc1ccc(-c2ccc3c(N4CCOCC4C)nc(N4CCOCC4C)nc3n2)cc1CO (centres undefined)	/	/	/	23%	/	/	/	/	/	/	/
COc1nnc(-c2ccc(N3CCCCC3)c(NC(=O)c3ccccc3)c2)c2ccccc12	?	-15%	-2%	-15%	14µM*	?	?	?	5%	0%	?
COc1ccc(Cl)cc1NC(=O)C1CCN(S(=O)(=O)c2ccc(F)cc2)CC1	?	-28%	0%	-10%	7%	?	/	/	/	/	/
CCCCS(=O)(=O)c1nc(-c2ccc(Br)cc2)cc(-c2ccccc2)c1C#N	?	-44%	5.2µM*	-8%	6.8µM*	?	-12%	3%	4%	-12%	9.3µM*	PMP22 prot conf=98%
Cn1c(=O)oc2cc(S(=O)(=O)N3CCCC(C(=O)N4CCN(c5cccc(Cl)c5)CC4)C3)ccc21 (centres undefined)	?	-43%	-1%	-10%	13µM*	-27%	-7%	-2%	7%	-6%	17µM*	PMP22 prot conf=?
Cc1ccc(NC(=O)CSc2c3c(nc4ccccc24)CCCC3)cc1F	-19%	-31%	-13%	-21%	?	-18%	/	/	/	/	/
CCOc1ccccc1NC(=O)c1c(NC(=O)COc2ccccc2)sc2c1CCCCC2	?	-51%	-4%	?	13µM*	1%	0%	3%	-2%	7%	3%
